Assay [1] in a line: NCI Yeast Anticancer Drug Screen. Data for the rad50 strain (AID 155).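 Further: 0% = growth of vehicle-only cultures of the same strain.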 The conditions noted are these: S. cerevisiae rad50 strain growth inhibition, active compounds read high. In a few lines:
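DNA repair mutant yeast, compound exposure, growth read-out; inhibition is taken relative to vehicle.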

A short description of assay [2]: NCI Yeast Anticancer Drug Screen. Data for the mec2-1 strain (AID 157). Conditions: S. cerevisiae mec2-1 strain, active compounds read high. In a few lines:
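Readout is yeast growth inhibition, normalised to vehicle-treated controls, in the mec2-1 strain exposed to compound.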

The nature of assay [3]: NCI Yeast Anticancer Drug Screen. Data for the sgs1 mgt1 strain (AID 161).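 Further: 0% = growth of cultures given vehicle only.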 Conditions: S. cerevisiae sgs1 mgt1 strain, active compounds read high. In a few lines: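 Percent growth inhibition was derived by comparing compound-exposed mutant yeast with vehicle-exposed cultures. The strain carries alterations in DNA damage repair.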
Assay [4] can be described thus: NCI Yeast Anticancer Drug Screen. Data for the cln2 rad14 strain (AID 165).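 Further: 0% = growth equal to vehicle treated cultures.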 Conditions: S. cerevisiae cln2 rad14 strain, active compounds read high. In short, it runs like this:
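Relative to vehicle controls, growth inhibition of compound-treated cln2 rad14 yeast was recorded.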

Assay [5] is described as follows: NCI Yeast Anticancer Drug Screen. Data for the bub3 strain (AID 167). Conditions: S. cerevisiae bub3 mutant strain, active compounds read high. In a few lines:
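In this screen, a yeast mutant lacking normal mitotic checkpoint function is challenged with compound. Relative growth versus vehicle gives the inhibition value.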

The nature of assay [6]: NCI Yeast Anticancer Drug Screen. Data for the mlh1 rad18 strain (AID 175). The conditions noted are these: S. cerevisiae mlh1 rad18 strain growth inhibition, active compounds read high. In a few lines: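 Test agents were incubated with a yeast strain of defined genotype (DNA damage repair defect). Inhibition of growth was derived by comparison with vehicle-exposed cultures.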

The mark [7] stands for this setting: at 5.0 µM (retest, dose inferred, filed as 0.5).
The mark [8] stands for this setting: at 50.0 µM (retest, dose inferred, filed as 5.0).

The panel holds about 79,000 compounds, 15% with a hit somewhere; the sample as a whole holds those more often. Values without a mark were called inactive. The source made the active and inactive calls. No stated cut-off is given here; in the data, active means growth inhibition above about 70%; inactive means the rest.

As to `COC1/C=C\OC2(C)Oc3c(C)c(O)c4c(c3C2=O)C(=O)C=C(NC(=O)C(C)=C/C=C\C(C)C(O)C(C)C2OC(C)(C)OC(C1C)C2C)C4=O` (configuration not stated), the growth inhibition is -4% in assay [1] (setting [7]); 93% (active) in assay [1] (setting [8]); 28.9% in assay [1] (at 50.0 µM); 24% in assay [2] (setting [7]); 37% in assay [2] (setting [8]); 33.5% in assay [2] (at 50.0 µM). The growth inhibition in assay [3] (setting [7]) is 1%; in assay [3] (setting [8]), 52%; in assay [3] (at 50.0 µM), 41.8%; in assay [4] (setting [7]) it was 19%; in assay [4] (setting [8]), 74% (active); in assay [4] (at 50.0 µM), 31.9%. Moreover, the growth inhibition in assay [5] (setting [7]) is -3%; in assay [5] (setting [8]), 93% (active); in assay [5] (at 50.0 µM), 14.9%; in assay [6] (setting [7]), 1%; in assay [6] (setting [8]), 77% (active); in assay [6] (at 50.0 µM), 38.5%.
As for `O=C1c2ccccc2-c2nnc3c(c21)Cc1ccccc1C3`, the growth inhibition is -4% in assay [1] (setting [7]); 38% in assay [1] (setting [8]); 50.9% in assay [1] (at 50.0 µM); -21% in assay [2] (setting [7]); 16% in assay [2] (setting [8]); 43% in assay [2] (at 50.0 µM). Moreover, the growth inhibition in assay [3] (setting [7]) is -7%; in assay [3] (setting [8]) it was 1%; in assay [3] (at 50.0 µM), 17.1%; in assay [4] (setting [7]) it was -8%; in assay [4] (setting [8]), 27%; in assay [4] (at 50.0 µM) it was 40.5%. Also, the growth inhibition was 9% in assay [5] (setting [7]); 26% in assay [5] (setting [8]); 67.5% in assay [5] (at 50.0 µM); -6% in assay [6] (setting [7]); 37% in assay [6] (setting [8]); 71% (active) in assay [6] (at 50.0 µM).
Consider `C=CC(=C)OC`, for which the growth inhibition was 0% in assay [1] (setting [7]); 14% in assay [1] (setting [8]); 10.4% in assay [1] (at 50.0 µM); -8% in assay [2] (setting [7]); 0% in assay [2] (setting [8]); 20.3% in assay [2] (at 50.0 µM). For the same compound, the growth inhibition in assay [3] (setting [7]) was -2%; in assay [3] (setting [8]) it was 1%; in assay [3] (at 50.0 µM), 19.1%; in assay [4] (setting [7]) it was 1%; in assay [4] (setting [8]) it was 8%; in assay [4] (at 50.0 µM), 69.9%. Moreover, the growth inhibition in assay [5] (setting [7]) is 2%; in assay [5] (setting [8]) it was -2%; in assay [5] (at 50.0 µM), 39%; in assay [6] (setting [7]), 2%; in assay [6] (setting [8]) it was 4%; in assay [6] (at 50.0 µM), 7.5%.
`Cc1ccccc1C(=N)c1ccccc1Cc1cccc2ccccc12`: the growth inhibition in assay [1] (setting [7]) was 9%; in assay [1] (setting [8]) it was 93% (active); in assay [1] (at 50.0 µM), 92.5% (active); in assay [2] (setting [7]), -10%; in assay [2] (setting [8]) it was 91% (active); in assay [2] (at 50.0 µM), 88.5% (active). In addition, the growth inhibition in assay [3] (setting [7]) was -1%; in assay [3] (setting [8]), 92% (active); in assay [3] (at 50.0 µM), 93.2% (active); in assay [4] (setting [7]) it was -11%; in assay [4] (setting [8]), 87% (active); in assay [4] (at 50.0 µM), 78.9% (active). In addition, the growth inhibition was -9% in assay [5] (setting [7]); 93% (active) in assay [5] (setting [8]); 88.4% (active) in assay [5] (at 50.0 µM); 0% in assay [6] (setting [7]); 91% (active) in assay [6] (setting [8]); 91.2% (active) in assay [6] (at 50.0 µM).
With `COC(C)(C)[C@@H]1CCCN1C1=C(C)C(=O)OC1`, the growth inhibition is 97% (active) in assay [1] (setting [7]); 99% (active) in assay [1] (setting [8]); 46.6% in assay [1] (at 50.0 µM); 85% (active) in assay [2] (setting [7]); 99% (active) in assay [2] (setting [8]); 69.3% in assay [2] (at 50.0 µM). Moreover, the growth inhibition in assay [3] (setting [7]) is 61%; in assay [3] (setting [8]) it was 99% (active); in assay [3] (at 50.0 µM), 78.5% (active); in assay [4] (setting [7]), 43%; in assay [4] (setting [8]) it was 99% (active); in assay [4] (at 50.0 µM) it was 24.6%. For the same compound, the growth inhibition was 89% (active) in assay [5] (setting [7]); 99% (active) in assay [5] (setting [8]); 46.6% in assay [5] (at 50.0 µM); 90% (active) in assay [6] (setting [7]); 99% (active) in assay [6] (setting [8]); 75.8% (active) in assay [6] (at 50.0 µM).
For `CCN(CC)c1ccc(N=Nc2ccc(Br)cn2)c(O)c1`, the growth inhibition in assay [1] (setting [7]) is -1%; in assay [1] (setting [8]), 51%; in assay [1] (at 50.0 µM) it was 96.8% (active); in assay [2] (setting [7]), -4%; in assay [2] (setting [8]) it was 84% (active); in assay [2] (at 50.0 µM), 95.5% (active). The growth inhibition in assay [3] (setting [7]) was -3%; in assay [3] (setting [8]) it was 79% (active); in assay [3] (at 50.0 µM) it was 97.1% (active); in assay [4] (setting [7]), -2%; in assay [4] (setting [8]), 46%; in assay [4] (at 50.0 µM) it was 94.7% (active). Also, the growth inhibition in assay [5] (setting [7]) was 1%; in assay [5] (setting [8]), 71% (active); in assay [5] (at 50.0 µM), 97.2% (active); in assay [6] (setting [7]) it was -1%; in assay [6] (setting [8]), 77% (active); in assay [6] (at 50.0 µM), 97.2% (active).
On to `CCOc1ccc2c(c1)[n+]([O-])c(-c1ccccc1)c(N)[n+]2[O-]`, for which the growth inhibition in assay [1] (setting [7]) is 23%; in assay [1] (setting [8]) it was 98% (active); in assay [1] (at 50.0 µM), 99.2% (active); in assay [2] (setting [7]) it was 28%; in assay [2] (setting [8]) it was 99% (active); in assay [2] (at 50.0 µM), 99.3% (active). Moreover, the growth inhibition is 27% in assay [3] (setting [7]); 99% (active) in assay [3] (setting [8]); 99.2% (active) in assay [3] (at 50.0 µM); 37% in assay [4] (setting [7]); 98% (active) in assay [4] (setting [8]); 98.6% (active) in assay [4] (at 50.0 µM). The growth inhibition in assay [5] (setting [7]) was 69%; in assay [5] (setting [8]), 99% (active); in assay [5] (at 50.0 µM), 99.1% (active); in assay [6] (setting [7]), 66%; in assay [6] (setting [8]), 98% (active); in assay [6] (at 50.0 µM) it was 98.8% (active).
In the case of `C[C@H]1CC[C@@H]2[C@@H](C)[C@H]3[C@H](C[C@H]4[C@@H]5CC=C6C[C@@H](O)CC[C@]6(C)[C@H]5C[C@H](O)[C@]34C)N2C1`, the growth inhibition was -6% in assay [1] (setting [7]); 8% in assay [1] (setting [8]); -17.8% in assay [1] (at 50.0 µM); 19% in assay [2] (setting [7]); -7% in assay [2] (setting [8]); -45.2% in assay [2] (at 50.0 µM). Moreover, the growth inhibition was -3% in assay [3] (setting [7]); 0% in assay [3] (setting [8]); -7.65% in assay [3] (at 50.0 µM); 16% in assay [4] (setting [7]); -2% in assay [4] (setting [8]); 38.9% in assay [4] (at 50.0 µM). Besides, the growth inhibition in assay [5] (setting [7]) is 1%; in assay [5] (setting [8]), -6%; in assay [5] (at 50.0 µM) it was -47.1%; in assay [6] (setting [7]) it was 1%; in assay [6] (setting [8]) it was 7%; in assay [6] (at 50.0 µM), 3%.
For the compound `C=C1CC(c2ccc(OCCCN3C(=O)c4ccccc4C3=O)cc2)OC1=O` (configuration not stated), the growth inhibition in assay [1] (setting [7]) is 33%; in assay [1] (setting [8]) it was 71% (active); in assay [1] (at 50.0 µM) it was 10.1%; in assay [2] (setting [7]) it was 30%; in assay [2] (setting [8]), 82% (active); in assay [2] (at 50.0 µM), -3.6%. Moreover, the growth inhibition was 28% in assay [3] (setting [7]); 67% in assay [3] (setting [8]); 15% in assay [3] (at 50.0 µM); 23% in assay [4] (setting [7]); 63% in assay [4] (setting [8]); 29.1% in assay [4] (at 50.0 µM). Moreover, the growth inhibition was 33% in assay [5] (setting [7]); 80% (active) in assay [5] (setting [8]); 8.8% in assay [5] (at 50.0 µM); 34% in assay [6] (setting [7]); 86% (active) in assay [6] (setting [8]); -6% in assay [6] (at 50.0 µM).

Values taken from PubChem BioAssay (NCI).
